In PubChem BioAssay AID463173 (ICCB-Longwood Screening Facility, Harvard Medical School, 2010) one finds survival data, which are given here for 57 molecules.

Screen size: about 52,000 compounds; about 1,700 (3.3%) were called active. No stated cut-off is given here; in the data, active means survival mostly below about 52% (no sharp cut-off); inactive means mostly above about 56%. The sample as a whole holds a higher share of actives than the screen did.

In the test the test system is Wild type. The experiment in a line: growth inhibition of S. aureus wild type versus tarO mutant, primary screen, teichoic acid synthesis inhibitors, RN4220, OD600 (AID 463173). Particulars: S. aureus RN4220 wild type/DeltatarO growth, OD600, 18 h, active compounds read low, screened at 18.75 µg/mL (by protocol).
Regarding `CC(C)c1ccc(NS(=O)(=O)c2ccc3nc(-c4ccccc4)[nH]c3c2)cc1`, the survival was 63% (inactive).
For the molecule `Cc1cc(SCC(=O)NCc2ccccc2)nc(=O)[nH]1`, the survival was 70% (inactive).
Consider `Cc1nn(C(=O)c2cc3sc(Br)cc3[nH]2)c(C)c1C`, for which the survival is 97% (inactive).
As for `CCC1CCCCN1CCCNC(=O)c1[nH]c2ccccc2c1Sc1ccc(Cl)cc1` (configuration not stated), the survival is -1% (active).
`CCCCN1C(=O)CN(C2CCCCCC2)C(=O)C1c1ccc(OCC)c(OC)c1` (configuration not stated): the survival was 78% (inactive).
For the molecule `COc1ccccc1C(=O)Nc1ccc(OCc2cc(=O)n3ccc(C)cc3n2)cc1`, the survival was 85% (inactive).
As for `CCOC(=O)c1c(C)[nH]c(C)c1S(=O)(=O)N(C)CC(=O)Nc1ccc(C)c(N(C)C)c1`, the survival is 73% (inactive).
With `CCOCCc1nn2c(=O)cc(COC(=O)c3cccc(C)c3)nc2s1`, the survival was -6% (active).
In the case of `Cc1cccc(Cn2c(-c3cccs3)nc3ccccc32)c1` it was -6% (active); in that of `Cc1ccc(NC(=O)CC(C)S(=O)(=O)c2ccc3c(c2)NC(=O)CO3)c(Cl)c1` (configuration not stated), 87% (inactive); in that of `Cc1cc(C)cc(NS(=O)(=O)c2ccc3[nH]cc(C(=O)N(C)Cc4ccccc4)c(=O)c3c2)c1`, 111% (inactive).
As for `Cc1ccc(Cl)cc1N1CCN(C(=O)c2c(C)oc3ncnc(N4CCCCC4)c23)CC1`, the survival is -6% (active).
`O=C(O)CCc1ccc(-c2cccs2)n1CC(=O)Nc1ccccc1C(F)(F)F`: the survival is 105% (inactive).
The result for `COC(=O)c1c(NC(=O)c2cccs2)sc2c1C(C(=O)OC)CC2` (configuration not stated) reads 104% (inactive); that for `O=c1n(Cc2cccc(F)c2)c2ccccc2c2nc(-c3ccccc3)nn12`, 34% (inactive); that for `CCN1/C(=C\C=C2C(=O)OC(C)(C)OC2=O)Sc2ccccc21`, 94% (inactive).
As to `Cc1ccc(-n2ncc3c(N4CCC(Cc5ccccc5)CC4)ncnc32)cc1`, the survival was 70% (inactive).
With `CCn1cc(C(=O)N2CCN(c3cc(C)ccc3C)CC2)c(=O)c2cc(S(=O)(=O)N3CCOCC3)ccc21`, the survival was 81% (inactive).
Consider `COc1ccc(-c2nnc(SCC(=O)Nc3cccc(C(F)(F)F)c3)s2)cc1`, for which the survival is 99% (inactive).
In the case of `COc1cc(CNCCSc2nnnn2C)ccc1OCc1ccc(Cl)cc1Cl`, the survival is 0% (active).
In the case of `CCOc1ccc(S(=O)(=O)NCC(c2ccco2)S(=O)(=O)c2ccc(F)cc2)cc1` (configuration not stated) it was 90% (inactive); in that of `FC(F)(F)c1cccc(Nc2c3c(nc4ccc(Cl)cc24)CCC3)c1`, 5% (active).
Regarding `COc1ccc2c(c1)c1c(c(=O)n(-c3cccc(C)c3)c(=O)n1CC(=O)N1CCCC1)n2C`, the survival was 82% (inactive).
For `Cc1ccc(C(=O)N/C(=C/c2ccco2)C(=O)Nc2nccs2)cc1`, the survival was 81% (inactive).
Regarding `CC1CC(C)CN(C(=O)c2ccc(Cl)cc2)C1` (configuration not stated), the survival was 117% (inactive).
On to `CCc1cc(=O)[nH]c(SCc2nc(-c3cccc(Cl)c3)no2)n1`, for which the survival is 22% (inactive).
In the case of `CCC(=O)Nc1ccc(-c2nc3ccc(NC(=O)CC)cc3[nH]2)cc1`, the survival is 113% (inactive).
`Cc1cn2c(=O)cc(COC(=O)COc3ccc(C)c(C)c3)nc2s1`: the survival is 63% (inactive).
The result for `COc1cccc(OCc2nc3ccccc3n2Cc2ccccc2C)c1` reads 87% (inactive); that for `Cc1cc(OCCn2c(C3CC(=O)N(Cc4ccc(F)cc4)C3)nc3ccccc32)ccc1Cl` (configuration not stated), -15% (active); that for `Cc1cc(Nc2ccc(C(=O)O)c(O)c2)n2ncnc2n1`, 72% (inactive).
For the molecule `CC(C)(C)C1CCc2c(sc(NC(=O)c3ccco3)c2C(=O)Nc2ccccc2Cl)C1` (configuration not stated), the survival was 108% (inactive).
Regarding `COc1cc2c(cc1OC)n(CC(=O)c1cc(C)ccc1C)c(=O)n1nc(CCn3nc(C)cc3C)nc21`, the survival was 71% (inactive).
For `Cc1ccc(NS(=O)(=O)c2ccc3[nH]c4c(c3c2)CCCCC4)cc1`, the survival is 84% (inactive).
`COc1ccc(OC)c(NC(=O)CCCOc2cc(=O)n(C)c3ccccc23)c1`: the survival is 64% (inactive).
For the molecule `CCS(=O)(=O)c1ccccc1C(=O)N(Cc1cccnc1)c1nc2cc(C)c(C)cc2s1`, the survival is 118% (inactive).
Take `COc1ccccc1CNC(=O)CCC1N=C2c3ccccc3N=C(SCc3ccc(Cl)cc3)N2C1=O` (configuration not stated): the survival is 0% (active).
Take `COc1ccccc1N1CCN(C(=O)C2CCN(S(=O)(=O)Cc3ccccc3)CC2)CC1`: the survival was 84% (inactive).
As to `CN(Cc1ccccc1)C(=O)Cn1c(=O)c2cccn2c2ccc(F)cc21`, the survival is 81% (inactive).
In the case of `COc1ccc2c(c1)c1c(c(=O)n(-c3ccc(F)c(Cl)c3)c(=O)n1Cc1cccc(C)c1)n2C`, the survival was 71% (inactive).
Consider `CC1=C(C(=O)Nc2cccc(Cl)c2C)C2(CCCCCC2)OC1=O`, for which the survival is -2% (active).
`CCOC(=O)c1cc(C(C)(C)C)oc1CN`: the survival is 95% (inactive).
For the molecule `Cc1ccc(C(=O)Nc2ccc3c(c2)N(C)C(=O)c2ccccc2S3)cc1`, the survival was 99% (inactive).
Regarding `CCc1ccc(-c2nc(CN3CCCC(C(=O)N4CCN(c5cc(Cl)ccc5C)CC4)C3)c(C)o2)cc1` (configuration not stated), the survival was 84% (inactive).
For the molecule `CCOc1ccc(NC(=O)c2cc3c(s2)-c2ccccc2OC3)cc1`, the survival was 100% (inactive).
On to `Cc1ccc2c(CNC3CCCC3)c(C(=O)O)n(Cc3ccc(F)cc3)c2c1`, for which the survival was 111% (inactive).
As for `Cc1nc2c(C(=O)NCCc3ccccc3)c[nH]n2c(=O)c1Cc1ccccc1F`, the survival is -15% (active).
As for `CCc1ccc(CN(Cc2ccco2)c2cnc(S(C)(=O)=O)nc2C(=O)Nc2c(C)cccc2C)cc1`, the survival is 70% (inactive).
With `CCOC(=O)c1cnc2c(Cl)c(Cl)ccc2c1Nc1ccc(N(C)C)cc1`, the survival is 80% (inactive).
For the molecule `CC(C)Oc1ccc(CNC(=O)C2CCN(Cc3cc4ccccc4n3Cc3ccccc3)CC2)cc1`, the survival was 93% (inactive).
Consider `COc1ccc(C(=O)/C=C/c2cn(CC(O)CN(CC(C)C)CC(C)C)c3ccccc23)cc1OC` (configuration not stated), for which the survival is 60% (inactive).
For the molecule `O=C(Nc1nc2nc(-c3ccccc3)cc(=O)n2[nH]1)c1ccc(Cl)cc1`, the survival was 88% (inactive).
The result for `COc1ccc(-c2cc(C(F)(F)F)nc(SCC(=O)N3CCC(C)CC3)n2)cc1` reads 55% (inactive); that for `COc1ccc(NC(=O)CSc2nc(-c3ccc(OC)cc3)[nH]c2-c2ccc(OC)cc2)cc1`, 76% (inactive); that for `CCOC(=O)c1cnc2ccc(OCC)cc2c1Nc1cc(Cl)c(OC)cc1OC`, 60% (inactive).
With `COc1ccc(-c2noc(COc3cc(C)ccc3C)n2)cc1OC`, the survival is 0% (active).
For `COc1cccc(NCc2nnc3n2CCCCC3)c1`, the survival was 83% (inactive).
